An excerpt weighted towards active compounds, which were near 9.3% of everything screened.
FMDV inh: blocks foot and mouth disease virus. FMDV antiviral cell-based qHTS. AID 1159524. hit rate 1.2% among 410,000. Potency, µM (top dose mostly 57.9 µM), for inactives: at the highest dose activity change, negative = inhibition, usual class: inhibitors; calls by dose curve; tested in HEK293T cells; note: read-out not given here; potency is the fitted concentration of half-maximal effect; nearly all actives have a fitted effect of over 45% in size
Vaccinia Venus: vaccinia inhibition (Venus reporter); hit rate 0.46% among 330,000; Potency, µM (doses to about 36.5 µM), without a hit: at the top dose activity change, negative = inhibition, usual class: inhibitors; Vaccinia virus Venus reporter expression, fluorescence; calls by dose curve; tested in A549 cells; note: potency is the fitted concentration of half-maximal effect; nearly all actives have a fitted effect of over 30% in size
HCV inhibitor: HCV inhibition; Huh7.5.1 HCVcc-Cre infection, luciferase reporter, 44 h; Potency, µM (top dose mostly 41.8 µM), inactives show at the highest dose activity change, negative = inhibition, hits mostly inhibitors; hit rate 3.4% among 340,000; AID 651820; note: potency is the fitted concentration of half-maximal effect
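A cell-based infection assay in which seeded cells (1,000 per well) receive test compound after 4 h, are inoculated with HCVcc-Cre at approximately 0.5 moi, and are incubated 44 h before luminescence detection.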
Sm TGR inh: blocks Schistosoma mansoni thioredoxin glutathione reductase | Q962Y6 | purified TGR, DTNB reduction, TNB absorbance 405 nm | Potency, µM (titrated, usually from 114 µM), without a hit: at the top dose activity change, negative = inhibition, usual class: inhibitors | hit rate 3% among 360,000 | AID 485364; note: potency is the fitted concentration of half-maximal effect; nearly all actives have a fitted effect of over 60% in size
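TGR 20 nM + NADPH 100 uM (dispensed conc.), cpd preinc 15 min RT; start with NADPH (500 uM addition) then DTNB (15 mM addition). Kinetic TNB absorbance, 405 nm filter. Four-parameter Hill fit across titration.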
Vaccinia mCherry: inhibitors of vaccinia virus infection (mCherry reporter signal); Potency, µM (titrated, usually from 36.5 µM), for inactives: at the top dose activity change, negative = inhibition, actives largely listed as inhibitors; Vaccinia virus mCherry reporter infection, fluorescence; AID 720579; hit rate 0.63% among 310,000; calls by dose curve; tested in A549 cells; note: potency is the fitted concentration of half-maximal effect; nearly all actives have a fitted effect of over 35% in size
HCMV antiviral: inhibitors of human cytomegalovirus; HFF cells, HCMV-luciferase reporter, 72 h; active compounds read low; activity change, negative = inhibition, % at 57.5 µM; hit rate 4.5% among 410,000; AID 1259415; in the data active = activity change below about -60%; inconclusive = no clear call, values can overlap the other calls; inactive = above about -39%
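After 16 h attachment at 37C, HFF cells received test compound and HCMV-luciferase (1 PFU/cell); reporter luminescence read 72 h later, data normalized against buffer-only and known inhibitor Salinomycin.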
Active calls of the source: *; i = inactive; u = inconclusive; x = no result shown; ! = a repeat was not active; [ ] = dose if it differs, or a comment. Unless noted, calls come from the whole dose curve; as a rule, active = well fitted curve in the direction sought with a large enough effect; inconclusive = small, poorly fitted or top-dose-only effect, or another doubt; inactive = no such curve, though single readings can be large; an effect the other way counts as inactive or inconclusive. % is set by controls: 0 for no effect and ±100 for the full control effect.

SMILES	FMDV inh	Vaccinia Venus	HCV inhibitor	Sm TGR inh	Vaccinia mCherry	HCMV antiviral
COc1ccc(CCNC(=O)C(=O)Nc2nccs2)cc1OC	11.1%	-21.5%	3.9%	-1.8%	-21.7%	15.6
Cc1cc(C)n(-c2nc(N(c3ccccc3)c3ccccc3)nc(-n3nc(C)cc3C)n2)n1	u	x	10µM*	0.9%	x	x
Cc1cccc(C(=O)NC(=S)NNC(=O)Cc2ccccc2)c1	-25.7%	-7.0%	u	-4.0%	-25.8%	-83.5*
COc1ccc(NC(=O)CN(C2CCCCC2)S(C)(=O)=O)cc1Cl	-26.0%	x	-25.7%	-0.5%	x	-72.7*
Cc1c(N/N=C(\C#N)C(=O)c2ccccc2)c(=O)n(-c2ccccc2)n1C	-17.4%	-26.8%	10µM*	-17.8%	12.6µM*	-79.1*
CCn1c([N+](=O)[O-])nc2c1c(=O)[nH]c(=O)n2C	u	x	11.2µM*	25.1µM*	x	-98.1*
Nc1c(Cl)c(Cl)nc(C(=O)N/N=C/c2cccnc2)c1Cl	1.9%	-19.7%	21.3%	-5.1%	-8.8%	-2.4
O=C(O)c1cc(-c2ccc(/C=C3/SC(=S)N(Cc4ccccc4)C3=O)o2)ccc1Cl	3.1%	29.0%	1.8%	25.1µM*	i	-28.2
CCOCC(=O)Nc1cc(C(=O)NCCc2ccccc2)ccc1Cl	52.4%	2.2%	13.3%	3.3%	-0.5%	44.3
Cc1cccc2c1NC1(CCCC1)CC2C (stereo unspecified)	-23.9%	x	5.8%	u	x	-63.0*
O=C(Nc1ccc(F)cc1)N1CCN(c2ccc3nnc(-c4ccc(F)cc4)n3n2)CC1	u	u	u	-4.5%	u	-69.5*!
O=C(CSc1nnc2n1CCCCC2)Nc1ccc(N2CCOCC2)cc1	5.7%	-17.6%	10.8%	-4.0%	-5.6%	14.3
Cc1cc(C)c(C(=O)NC2CCCc3c2cnn3-c2cccc(C)c2C)o1 (stereo unspecified)	-17.0%	6.1%	u	10.3%	-28.3%	-74.3*
COc1cc2c(c(OC)c1OC)-c1ccc(SC)c(=O)cc1C(NC(=O)c1ccccc1)CC2 (stereo unspecified)	-10.1%	u	-21.0%	x	-48.8%	-63.4*
O=C(CSc1nnc(-c2ccc3c(c2)OCO3)o1)Nc1ncc(Cl)cc1Cl	4.8%	-16.5%	0.5%	2.3%	-14.2%	-60.9*
N#Cc1ccc(CN2CCCC3(CCN(C(=O)c4cccc(F)c4)CC3)C2)cc1	-10.9%	x	x	x	x	x
NC(=O)c1cc([N+](=O)[O-])ccc1NCc1ccccn1	11.3%	-8.9%	0.5%	-5.8%	u	17.2
CC(C)(C)OC(=O)NC(Cc1ccccc1)C(=O)O (stereo unspecified)	-15.1%	x	18.0%	-4.3%	x	-14.8
Cc1cc(/C=C2\SC(=S)N(C)C2=O)c(C)n1-c1ccccc1O	u	2.7%	7.08µM*	x	u	0.0
CC(CCc1ccccc1)NC(=O)COC(=O)c1cccn1C (stereo unspecified)	-6.3%	x	-4.1%	-21.6%	x	0.0
Cc1cc(/C=N/NC(N)=O)c(C)c(CO)c1	-15.4%	-6.3%	8.3%	11.4%	-4.5%	12.6
O=C(COC(=O)/C=C/c1ccc(OC(F)F)cc1)Nc1cccc(S(=O)(=O)N2CCCC2)c1	-4.3%	-14.3%	-1.4%	11.3%	-13.5%	-28.3
CCN=c1scc(-c2ccc3c(c2)NC(=O)CO3)n1N=C1CCCC1	u	u	15.8µM*	-6.6%	u	-77.2*
COCCN(C(=O)CSc1ccc2c(c1)OCCO2)c1c(N)n(CC(C)C)c(=O)[nH]c1=O	-8.3%	-2.4%	-0.2%	x	-15.0%	7.2
O=C1NCCN(Cc2ccoc2)C1CC(=O)N(Cc1ccccc1)CC1CCC1 (stereo unspecified)	1.4%	-3.5%	6.6%	10µM*	-5.6%	-27.4
SMILES	FMDV inh	Vaccinia Venus	HCV inhibitor	Sm TGR inh	Vaccinia mCherry	HCMV antiviral
COc1cc(CNc2ccc3c(c2)CCC3)cc(OC)c1O	39.4%	x	20.8%	0.316µM*	x	44.3
O=C(Nc1ccc(N2CCN(C(=O)c3ccccc3)CC2)cc1)c1ccc2c(c1)OCCO2	31.6µM*	-10.5%	u	-6.4%	-4.0%	-69.1*
CC(C)CC1OC(C(C)C)Cc2[nH]c(=S)[nH]c(=O)c21 (stereo unspecified)	0.0%	0.0126µM*	x	x	x	u
Cc1ccc(OCCC(=O)Nc2ccc(C)c(S(=O)(=O)N3CCOCC3)c2)cc1	2.4%	x	u	-9.8%	x	0.0
Cc1ccc(CNC(=O)CCS(=O)(=O)c2cc3c(cc2Cl)NC(=O)CO3)o1	-9.8%	x	0.2%	-2.5%	x	8.8
Cc1ccc(NC(=O)c2sc(C)nc2C)c(C)c1	0.4%	-5.9%	2.9%	-6.4%	-17.5%	-31.9
COc1ccc(CCNC(=O)CS(=O)Cc2nc(-c3ccccc3F)oc2C)cc1OC (stereo unspecified)	-12.9%	-0.8%	-11.5%	u	-12.8%	-4.1
Cc1cccc(CN2C(=O)/C(=C\c3ccc(C(=O)NCCN4CCOCC4)cc3)Sc3ccccc32)c1	39.8µM*	-25.6%	u	-5.8%	-3.5%	x
NS(=O)(=O)c1ccc(-c2ccc(C=O)o2)cc1	12.0%	-1.6%	u	-4.9%	4.7%	u
CCOc1cc2c(cc1OCC)CN(C(=O)c1cccc(S(=O)(=O)N3CCCC3)c1)CC2	-22.4%	x	8.91µM*	1.4%	x	-23.2
CCCC1Cc2c(sc(NC(=S)NC(=O)c3ccccc3)c2C#N)CO1 (stereo unspecified)	x	x	2.9%	u	x	x
O=C(CSc1nncn1-c1ccccn1)Nc1cccc(Cl)c1	-5.4%	-11.5%	10.2%	-13.1%	i	36.1
Cn1nc(C(F)(F)F)c(-c2ccccc2)c1NC(=O)c1cccnc1	-3.6%	x	20.4%	7.1%	x	-1.3
O=C(COc1ccc2ccccc2c1)Nc1ccncc1	-13.3%	-20.8%	u	14.0%	u	-99.7*
COc1cc(C(=O)NNC(=O)/C=C/c2ccco2)cc(OC)c1OC	6.4%	-4.2%	u	x	-14.1%	0.5
CN(c1cc(=O)n2ccccc2n1)C1CCCCC1	-6.4%	-9.1%	7.4%	3.3%	x	19.3
COc1ccc(C(=O)N/N=C(\CCC(=O)O)c2ccc(C(C)(C)C)cc2)cc1OC	1.8%	-11.4%	-5.6%	-0.2%	-9.7%	37.2
Cc1cc(-c2nc3cccnc3s2)ccc1NS(=O)(=O)c1cccs1	62.0%	-3.7%	-4.9%	9.9%	-21.1%	85.3
Cc1nc2sc(C(c3ccc(Cl)cc3)N3CCOCC3)c(O)n2n1 (stereo unspecified)	-2.4%	-13.5%	13.5%	11.8%	-17.4%	-100.6*
Cc1ccc(NC(=O)C(C)c2cccc(C(=O)c3ccccc3)c2)cc1O (stereo unspecified)	u	u	u	-5.8%	u	-62.3*
CC(=O)Nc1ccc(S(=O)(=O)Nc2ccccc2C(=O)N2CCOCC2)cc1	0.0%	-2.6%	10.3%	-1.9%	i	43.1
CN(C=C1C(=O)CC(C)(C)CC1=O)CCN1CCNCC1	-1.9%	-16.3%	6.0%	22.4µM*	i	22.5
COc1ccc(-c2nc(-c3ccccn3)no2)cc1	7.94µM*	x	-21.9%	3.1%	x	-94.4*
S=C(NCC1CCCO1)Nc1ccc(Nc2ccccc2)cc1 (stereo unspecified)	-22.6%	-3.5%	u	x	-9.8%	-69.0*
